Among the data in PubChem BioAssay AID761 (NMMLSC, 2007) are percent activity (GTP binding) values, retold here.

Hit rate of the full screen: of about 190,000 compounds, about 400 (0.21%) were called active. About 2% were inconclusive and are not listed.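 Rule for the calls: active = percent activity GTP binding at least 20 points away from the 100% baseline, either down as inhibitor or up as activator; inconclusive = compound flagged as likely green fluorescent from well-wide comparison; inactive = the rest.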 The full list was thinned out, with actives kept by preference.

The target in this assay is Cell division control protein 42 homolog (Homo sapiens) (UniProt P60953). Kind of assay: wildtype Cdc42 fluorescent GTP binding changes, either direction – biochemical, multiplex bead flow cytometry, Bodipy-GTP, primary screen (AID 761).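 Note: median bead fluorescence of bound Bodipy-FL-GTP at 100 nM; 0% = excess unlabeled GTP control and 100% = no compound control; below 100% means less GTP binding so inhibitor and above means activator.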 As to conditions: GST-Cdc42 beads, at 10 µM, actives lie on both sides.
Chain of Cell division control protein 42 homolog (Homo sapiens) (P60953 whole entry, looked up): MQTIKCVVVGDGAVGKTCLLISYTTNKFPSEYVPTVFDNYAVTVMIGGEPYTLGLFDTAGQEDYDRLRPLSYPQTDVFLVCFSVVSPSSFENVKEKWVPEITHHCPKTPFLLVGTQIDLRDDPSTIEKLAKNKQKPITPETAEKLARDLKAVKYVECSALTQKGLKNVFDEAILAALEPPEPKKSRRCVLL
For `O=C(Nc1ccc2c(c1)CCC2)c1ccc(Br)s1`, the percent activity (GTP binding) is 98% (inactive).
For `O=S(=O)(NC1CC1)c1ccc2c3c(cccc13)CC2`, the percent activity (GTP binding) is 93% (inactive).
Consider `O=[N+]([O-])c1cccc(/C([O-])=C(/C(=S)Nc2ccccc2F)[n+]2ccccc2)c1`, for which the percent activity (GTP binding) was 95% (inactive).
The value for `CCC(C)NCC(=O)Nc1ccc([N+](=O)[O-])cc1C(=O)Nc1ccccc1F` (centres undefined) was 98% (inactive).
With `O=C(/C=C/c1ccc(Cl)c([N+](=O)[O-])c1)c1cccnc1` the figure was 79% (active); with `CCCNCc1cc(OCC)c(OCC(=O)Nc2ccccc2)cc1Br`, 96% (inactive).
For `O=C(NNC(=S)NCCCN1CCOCC1)c1ccncc1`, the percent activity (GTP binding) was 98% (inactive).
With `CCOC(=O)c1ccc(NC2Nc3cc(C)nn3S2)cc1` (centres undefined) the figure was 95% (inactive); with `COc1cc(/C=C/C(=O)OCC(=O)N2CCOCC2)ccc1OCC#N`, 97% (inactive); with `COc1ccc(C(=O)Nc2ccc(NC(=O)C(C)C)nc2)cc1`, 93% (inactive).
As for `Cc1ccccc1OCCOc1ccc([N+](=O)[O-])cc1/C=N/n1cnnc1`, the percent activity (GTP binding) is 95% (inactive).
With `CCN(CC)Cc1nc2sc(C)c(C)c2c(=O)[nH]1` the figure was 94% (inactive).
On to `COC(=O)c1ccc(-n2cnc3ccccc32)nc1`, for which the percent activity (GTP binding) is 95% (inactive).
`COc1ccc(-c2nc3cnccn3c2NC(C)(C)CC(C)(C)C)cc1O`: the percent activity (GTP binding) is 101% (inactive).
The value for `Cc1cc(NC(=O)CSc2nccn2-c2ccc([N+](=O)[O-])cc2)no1` was 96% (inactive); that for `O=C(NCC1CCN(Cc2ccccc2Cl)CC1)Nc1cccc(Cl)c1` was 106% (inactive).
The value for `NS(=O)(=O)c1ccc(CCNC(=O)c2ccc(Cl)cc2[N+](=O)[O-])cc1` was 92% (inactive).
For the molecule `COCCN(CCOC)S(=O)(=O)c1ccc(C(=O)Nc2nc3c(s2)CCc2ccccc2-3)cc1`, the percent activity (GTP binding) was 107% (inactive).
Turning to `COc1c(F)c(F)c(C(=O)O)c(Nc2ccccc2C)c1F`, the percent activity (GTP binding) was 100% (inactive).
With `Nc1[nH]c(=S)nc2nc(-c3ccccc3)c(-c3ccccc3)nc12` the figure was 78% (active).
The value for `CCOC(=O)c1ccccc1NC(=S)N1CCC(C(N)=O)CC1` was 97% (inactive).
On to `CC(=O)Nc1ccccc1NC(=O)c1cc(C)cc(C)c1`, for which the percent activity (GTP binding) was 98% (inactive).
As for `Cc1ccc(Nc2c(F)c(F)c(F)c(F)c2C(=O)O)c(C)c1`, the percent activity (GTP binding) was 134% [activator] (active).
Turning to `C=CCC1(CC=C)CCCN1C(=O)CC1C(=O)NCCN1Cc1ccccc1OC` (centres undefined), the percent activity (GTP binding) was 99% (inactive).
For the molecule `CC(=O)c1ccc(NC(=O)C(C)N(C)CC(=O)Nc2ccccc2Cl)cc1` (centres undefined), the percent activity (GTP binding) was 98% (inactive).
As for `Cc1ccc(N2C(=O)C3CC3C2=O)cc1` (centres undefined), the percent activity (GTP binding) was 98% (inactive).
Regarding `Cc1cc(C)n(-c2ccc(C(=O)O)cc2[N+](=O)[O-])n1`, the percent activity (GTP binding) was 98% (inactive).
The value for `O=C(O)/C=C/c1cn(-c2ccccc2)nc1-c1cccs1` was 93% (inactive); that for `O=C(/C=C\c1cn(-c2ccccc2)nc1-c1cccs1)N1CCOCC1` was 100% (inactive); that for `CCOC(=O)C(NC(C)=O)C(=O)Nc1ccc(OC)cc1` (centres undefined) was 93% (inactive).
Regarding `O=C(Cc1ccc(F)cc1)N/N=C/c1ccc2c(c1)OCO2`, the percent activity (GTP binding) is 97% (inactive).
As for `CCOC(=O)c1ccc(N/C(=N/S(=O)(=O)c2ccccc2)c2ccccc2)cc1`, the percent activity (GTP binding) was 98% (inactive).
Regarding `C=CCc1ccc(OCC(O)CN2CCN(Cc3ccccc3)CC2)c(OC)c1` (centres undefined), the percent activity (GTP binding) was 94% (inactive).
The value for `COc1cccc(OC)c1C(=O)OCC(=O)/C(C#N)=C(\C)N` was 95% (inactive); that for `O=C(CN1CCC(O)(c2ccccc2)CC1)Nc1ccc2c(c1)OCCO2` was 97% (inactive).
`CCCCN(C(=O)COc1ccc(NC(C)=O)cc1)C1CCS(=O)(=O)C1` (centres undefined): the percent activity (GTP binding) was 96% (inactive).
With `Cc1ccc(C)c(-n2nnnc2SCC(=O)c2c(N)n(C)c(=O)n(C)c2=O)c1` the figure was 93% (inactive); with `C=CCn1c(CCNC(=O)c2ccccc2F)nnc1SCC(=O)Nc1ccc(OC)cc1`, 96% (inactive); with `Cc1nnc(N/N=C/C2CC=CCC2)[nH]c1=O` (centres undefined), 96% (inactive).
For the molecule `Cc1ccc2c(c1)C1CN(C)CCC1N2C(=S)Nc1ccc(Cl)cc1Cl` (centres undefined), the percent activity (GTP binding) was 97% (inactive).
As to `Nc1nc(SCC(=O)N2CCN(S(=O)(=O)c3ccc(Cl)cc3)CC2)n[nH]1`, the percent activity (GTP binding) was 100% (inactive).
With `Fc1cccc(Cc2noc(CN3CCN(c4cnccn4)CC3)n2)c1` the figure was 101% (inactive).
`CCOC(=O)c1ccccc1NC(=O)CSc1nc2ccccc2c(=O)[nH]1`: the percent activity (GTP binding) was 92% (inactive).
As for `CCC(c1nnnn1C1CCCC1)N(Cc1cccs1)Cc1cc2cccc(C)c2[nH]c1=O` (centres undefined), the percent activity (GTP binding) is 103% (inactive).
Take `COc1ccccc1N1CCN(C(=O)c2ccc(Cl)c(S(=O)(=O)N3CCCC3)c2)CC1`: the percent activity (GTP binding) is 100% (inactive).
For `O=C(NNc1cc(Cl)ccc1Cl)c1cccnc1Cl`, the percent activity (GTP binding) is 97% (inactive).
Turning to `Cc1ccc(C(=O)CS(C)(=O)=O)cc1`, the percent activity (GTP binding) is 104% (inactive).
For `CC(=O)C1=C(C)NC2=C(C(=O)CC(C)(C)C2)C1C` (centres undefined), the percent activity (GTP binding) is 96% (inactive).
`COc1cccc(-n2nc(C(=O)N3CCN(Cc4ccccc4)CC3)c3ccccc3c2=O)c1`: the percent activity (GTP binding) is 96% (inactive).
For `COc1ccc(NC(=O)CSc2nnc(-c3ccccc3F)n2C2CC2)cc1S(N)(=O)=O`, the percent activity (GTP binding) was 97% (inactive).
With `CN1CCN(c2nc(Nc3ccc(O)cc3)nc3ccccc23)CC1`, the percent activity (GTP binding) is 95% (inactive).
The value for `CCCSc1nc2[nH]ncc2c(=O)[nH]1` was 100% (inactive).
With `CCCN(CCC)c1ccc(C(O)c2nnc(-c3ccccc3)o2)cc1` (centres undefined) the figure was 95% (inactive); with `N/C(=N\OC(=O)c1ccc([N+](=O)[O-])cc1)c1ccccn1`, 96% (inactive).
As to `CC(=O)c1cc(C#N)c(N2CC(C)OC(C)C2)nc1C` (centres undefined), the percent activity (GTP binding) was 98% (inactive).
The value for `Cc1cccc2cc(CN(Cc3ccc4c(c3)OCO4)Cc3nnnn3C3CCCC3)c(=O)[nH]c12` was 94% (inactive); that for `Cc1ccc(Cl)cc1NC(=O)COC(=O)CC(C)(C)C` was 90% (inactive); that for `Cc1nccc(-c2ccc(-n3c(C)ccc3C)cc2)n1` was 93% (inactive).
With `CSc1nsc(SC)c1NC(=O)OC1CCCCC1` the figure was 35% (active); with `O=C(Cc1cccs1)Nc1nnc(C2CC2)s1`, 99% (inactive).
Take `O=C(COC(=O)c1ccccc1)Nc1cccc(S(=O)(=O)N2CCOCC2)c1`: the percent activity (GTP binding) is 96% (inactive).
With `CCN1CC(CN(C)Cc2nc(-c3ccc(Cl)cc3)no2)CC1=O` (centres undefined) the figure was 101% (inactive); with `CC(=O)c1ccc(NC(=O)CSC(=S)N2CCCC2)cc1`, 97% (inactive).
For `CCS(=O)(=O)C1=NSC2=NC(=O)/C(=C\c3cc(C)n(-c4cccc(OC)c4)c3C)C(=N)N21`, the percent activity (GTP binding) was 93% (inactive).
